Measured values taken from PubChem BioAssay AID1159580 (chemical genetic matrix, 2015).
Out of some 5,500 compounds screened, about 2,000 (36%) were called active. Roughly 18% stayed inconclusive and do not appear here. Rule as the data show it: active = normalized growth mostly below about 0.91 (no sharp cut-off); inconclusive = no clear call, values can overlap the other calls; inactive = mostly above about 0.92. The list shows a part of the results.

Assay: chemical genetic growth profiling, strain panel (AID 1159580);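 also: tested at 20 µM; growth read once vehicle control cultures reached saturation at 30 °C; 1 = growth at the plate median or of vehicle wells; lower values mean less growth of the strain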
Settings: growth OD

Measured: normalized growth

C[C@H]1C(=O)O[C@@H]2CCN3CC=C(COC(=O)[C@](C)(O)[C@]1(C)O)[C@H]23
inactive: S. cerevisiae deletion strains, locus YKL068W, active compounds read low 0.992 | S. cerevisiae deletion strains, locus YKL085W, strain MDH1 (second series), active compounds read low 1.04 | S. cerevisiae deletion strains, locus YKL085W, strain MDH1, active compounds read low 1.04 | S. cerevisiae deletion strains, locus YKL160W, strain elf1, active compounds read low 0.991 | S. cerevisiae deletion strains, locus YKL190W, strain CNB1, active compounds read low 1 | S. cerevisiae deletion strains, locus YKR001C, strain vps1, active compounds read low 0.986 | S. cerevisiae deletion strains, locus YKR026C, strain gcn3, active compounds read low 0.986 | S. cerevisiae deletion strains, locus YKR091W, strain srl3, active compounds read low 0.975 | S. cerevisiae deletion strains, locus YLL001W, strain dnm1, active compounds read low 0.976 | S. cerevisiae deletion strains, locus YLL026W, active compounds read low 0.99 | S. cerevisiae deletion strains, locus YLL041C, strain sdh2, active compounds read low 0.993 | S. cerevisiae deletion strains, locus YLR027C, strain aat2, active compounds read low 0.993 | S. cerevisiae deletion strains, locus YLR039C, strain RIC1, active compounds read low 0.989 | S. cerevisiae deletion strains, locus YLR058C, strain SHM2, active compounds read low 0.99 | S. cerevisiae deletion strains, locus YLR102C, strain apc9, active compounds read low 0.988 | S. cerevisiae deletion strains, locus YLR113W, strain HOG1, active compounds read low 1.01 | S. cerevisiae deletion strains, locus YLR221C, strain rsa3, active compounds read low 1.01 | S. cerevisiae deletion strains, locus YLR258W, strain gsy2, active compounds read low 0.992 | S. cerevisiae deletion strains, locus YLR262C, strain YPT6 (second series), active compounds read low 0.976 | S. cerevisiae deletion strains, locus YLR262C, strain YPT6, active compounds read low 1.02 | S. cerevisiae deletion strains, locus YLR268W, strain sec22, active compounds read low 0.988 | S. cerevisiae deletion strains, locus YLR320W, strain mms22, active compounds read low 0.997 | S. cerevisiae deletion strains, locus YLR330W, strain CHS5, active compounds read low 0.992 | S. cerevisiae deletion strains, locus YLR342W, strain FKS1 (second series), active compounds read low 0.976 | S. cerevisiae deletion strains, locus YLR342W, strain FKS1, active compounds read low 0.997 | S. cerevisiae deletion strains, locus YLR357W, strain rsc2, active compounds read low 0.979 | S. cerevisiae deletion strains, locus YLR370C, strain arc18, active compounds read low 0.986 | S. cerevisiae deletion strains, locus YLR371W, strain rom2, active compounds read low 0.984 | S. cerevisiae deletion strains, locus YLR384C, strain iki3, active compounds read low 0.987 | S. cerevisiae deletion strains, locus YLR418C, strain cdc73, active compounds read low 0.985 | S. cerevisiae deletion strains, locus YML016C, strain PPZ1, active compounds read low 0.987 | S. cerevisiae deletion strains, locus YML032C, strain rad52, active compounds read low 0.993 | S. cerevisiae deletion strains, locus YML120C, strain ndi1, active compounds read low 0.988 | S. cerevisiae deletion strains, locus YML124C, strain tub3, active compounds read low 0.987 | S. cerevisiae deletion strains, locus YMR058W, strain fet3, active compounds read low 0.997 | S. cerevisiae deletion strains, locus YMR078C, strain ctf18, active compounds read low 0.983 | S. cerevisiae deletion strains, locus YMR125W, strain sto1, active compounds read low 0.987 | S. cerevisiae deletion strains, locus YMR129W, active compounds read low 0.998 | S. cerevisiae deletion strains, locus YMR205C, strain PFK2, active compounds read low 0.986 | S. cerevisiae deletion strains, locus YMR223W, strain ubp8, active compounds read low 0.991 | S. cerevisiae deletion strains, locus YMR231W, strain pep5, active compounds read low 0.998 | S. cerevisiae deletion strains, locus YMR263W, strain SAP30, active compounds read low 1 | S. cerevisiae deletion strains, locus YMR307W, strain GAS1, active compounds read low 0.983 | S. cerevisiae deletion strains, locus YNL067W, strain RPL9B, active compounds read low 1.02 | S. cerevisiae deletion strains, locus YNL071W, strain lat1, active compounds read low 0.991 | S. cerevisiae deletion strains, locus YNL128W, strain TEP1, active compounds read low 0.98 | S. cerevisiae deletion strains, locus YNL153C, strain GIM3, active compounds read low 1.02 | S. cerevisiae deletion strains, locus YNL183C, strain NPR1, active compounds read low 0.969 | S. cerevisiae deletion strains, locus YNL209W, strain ssb2, active compounds read low 0.994 | S. cerevisiae deletion strains, locus YNL233W, strain BNI4, active compounds read low 0.995 | S. cerevisiae deletion strains, locus YNL248C, strain rpa49, active compounds read low 0.995 | S. cerevisiae deletion strains, locus YNL250W, strain rad50, active compounds read low 0.978 | S. cerevisiae deletion strains, locus YNL271C, strain bni1, active compounds read low 0.985 | S. cerevisiae deletion strains, locus YNL298W, strain CLA4, active compounds read low 0.987 | S. cerevisiae deletion strains, locus YNL307C, strain MCK1, active compounds read low 0.991 | S. cerevisiae deletion strains, locus YNL322C, strain KRE1 (second series), active compounds read low 0.982 | S. cerevisiae deletion strains, locus YNL322C, strain KRE1, active compounds read low 0.993 | S. cerevisiae deletion strains, locus YNR049C, strain mso1, active compounds read low 0.989 | S. cerevisiae deletion strains, locus YNR052C, strain pop2, active compounds read low 0.987 | S. cerevisiae deletion strains, locus YOL006C, strain TOP1, active compounds read low 1.03 | S. cerevisiae deletion strains, locus YOL012C, strain htz1 0.746 | S. cerevisiae deletion strains, locus YOL147C, strain pex11, active compounds read low 0.997 | S. cerevisiae deletion strains, locus YOR001W, strain rrp6, active compounds read low 0.995 | S. cerevisiae deletion strains, locus YOR061W, strain CKA2, active compounds read low 0.989 | S. cerevisiae deletion strains, locus YOR069W, strain VPS5, active compounds read low 0.984 | S. cerevisiae deletion strains, locus YOR070C, strain gyp1, active compounds read low 0.994 | S. cerevisiae deletion strains, locus YOR080W, strain dia2, active compounds read low 0.994 | S. cerevisiae deletion strains, locus YOR083W, strain WHI5, active compounds read low 1 | S. cerevisiae deletion strains, locus YOR106W, strain vam3, active compounds read low 0.998 | S. cerevisiae deletion strains, locus YOR136W, strain idh2, active compounds read low 0.99 | S. cerevisiae deletion strains, locus YOR144C, strain elg1, active compounds read low 0.988 | S. cerevisiae deletion strains, locus YOR184W, strain ser1, active compounds read low 1.02 | S. cerevisiae deletion strains, locus YOR231W, strain MKK1, active compounds read low 0.98 | S. cerevisiae deletion strains, locus YOR265W, strain rbl2, active compounds read low 0.996 | S. cerevisiae deletion strains, locus YOR270C, strain vph1, active compounds read low 0.967 | S. cerevisiae deletion strains, locus YOR290C, strain snf2, active compounds read low 0.998 | S. cerevisiae deletion strains, locus YOR316C, strain cot1, active compounds read low 0.978 | S. cerevisiae deletion strains, locus YPL051W, strain arl3, active compounds read low 0.992 | S. cerevisiae deletion strains, locus YPL055C, strain LGE1, active compounds read low 1.06 | S. cerevisiae deletion strains, locus YPL078C, strain atp4, active compounds read low 0.993 | S. cerevisiae deletion strains, locus YPL106C, strain sse1, active compounds read low 0.98 | S. cerevisiae deletion strains, locus YPL240C, strain hsp82, active compounds read low 0.986 | S. cerevisiae deletion strains, locus YPL256C, strain CLN2, active compounds read low 0.992 | S. cerevisiae deletion strains, locus YPR119W, strain clb2, active compounds read low 0.991 | S. cerevisiae deletion strains, locus YPR141C, strain kar3, active compounds read low 0.98 | S. cerevisiae deletion strains, locus YPR163C, strain tif3, active compounds read low 0.986 | S. cerevisiae deletion strains, locus YPR167C, strain met16, active compounds read low 0.989 | S. cerevisiae deletion strains, strain wtn01, active compounds read low 0.987 | S. cerevisiae strains, strain wild type, active compounds read low 0.995
